# PI5P4K alpha inh: qHTS for Inhibitors of phosphatidylinositol 5-phosphate 4-kinase (PI5P4K); PI5P4Kalpha enzyme, ADP-Glo luminescence, 60 min; active compounds read low; max response, %; 330,000 tested, 1.2% active; AID 652105, 2013; active = max response of -50% or lower; inconclusive = between -30% and -50%; inactive = -30% or higher; note: value at the top dose of about 77 µM
#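 ADP-Glo luminescence end-point after a 60 min room-temperature kinase reaction. PI5P4Kalpha and substrate in HEPES pH 7.4 buffer with EGTA, 0.1% CHAPS and 5% DMSO; ATP at 5 microM final.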
# Pol beta inh: qHTS Assay for Inhibitors of DNA Polymerase Beta | P06746 | Pol beta primer extension/strand displacement, fluorescence kinetic | Potency, µM (series often up to 114 µM), most hits filed as inhibitors | 340,000 tested, 1.3% active | AID 485314, 2010
#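 Pol beta (10 nM) was preincubated with compound for 15 min at room temperature. The reaction was then started with 50 nM substrate and read immediately and after a further 10 min at room temperature.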
# POLI inh: qHTS for Inhibitors of Polymerase Iota; DNA polymerase iota (Homo sapiens), Q9UNA4; Pol iota fluorescent replication assay, 10 min; Potency, µM (doses to about 115 µM), actives largely listed as inhibitors; 390,000 tested, 1% active; AID 588590, 2011
#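 Fluorescent replication assay read twice, at 0 min and 10 min after adding 50 nM (final) substrate. Enzyme (10 nM) and compounds were first incubated 15 min at room temperature; enzyme-free buffer wells were negative controls.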
# WRN inhibitor: qHTS for Inhibitors of WRN Helicase; WRN helicase unwinding, fluorescent forked duplex, kinetic; Potency, µM (series often up to 114 µM), most hits filed as inhibitors; AID 651768, 2012; 360,000 tested, 0.46% active; note: nearly all actives have a fitted effect of over 55% in size
#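 WRN at 20 nM final preincubated with compound 15 min at room temperature; reaction started with 100 nM fluorophore/quencher forked duplex oligonucleotide and 2 mM ATP final. Unwinding followed kinetically by red fluorescence (ex 525, em 598 nm).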
# Pol eta inh-1: qHTS for Inhibitors of Polymerase Eta. recombinant Pol eta, fluorescent DNA replication assay. 390,000 tested, 1.2% active. Potency, µM (doses to about 114 µM), hits mostly inhibitors. AID 588591, 2011
# Target sequence (Q9Y253 whole entry, looked up): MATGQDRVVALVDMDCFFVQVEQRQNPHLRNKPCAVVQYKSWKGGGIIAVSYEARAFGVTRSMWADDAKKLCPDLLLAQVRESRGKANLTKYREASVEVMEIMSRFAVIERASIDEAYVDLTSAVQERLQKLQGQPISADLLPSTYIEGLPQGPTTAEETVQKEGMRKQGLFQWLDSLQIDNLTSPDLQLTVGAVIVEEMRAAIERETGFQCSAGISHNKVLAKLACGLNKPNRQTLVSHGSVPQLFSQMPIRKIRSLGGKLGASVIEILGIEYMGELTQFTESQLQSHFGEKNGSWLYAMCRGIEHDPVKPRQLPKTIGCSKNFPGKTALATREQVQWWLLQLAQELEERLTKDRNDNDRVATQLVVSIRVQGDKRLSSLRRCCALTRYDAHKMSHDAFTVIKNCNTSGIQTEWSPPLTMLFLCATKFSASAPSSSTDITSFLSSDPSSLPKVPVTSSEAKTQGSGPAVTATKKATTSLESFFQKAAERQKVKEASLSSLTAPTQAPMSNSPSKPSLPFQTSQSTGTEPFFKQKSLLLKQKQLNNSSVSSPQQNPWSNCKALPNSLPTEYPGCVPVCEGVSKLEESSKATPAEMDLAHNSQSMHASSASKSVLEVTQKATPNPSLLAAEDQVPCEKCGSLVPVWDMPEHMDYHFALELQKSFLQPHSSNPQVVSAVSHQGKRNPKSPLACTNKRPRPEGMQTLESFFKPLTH
#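 Fluorescent replication assay: 50 nM final substrate added after a 15 min room-temperature compound preincubation with 10 nM enzyme. Signal taken at 0 min and again at 10 min.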
# Pol kappa inh-1: qHTS for Inhibitors of Polymerase Kappa | purified Pol kappa, fluorescent DNA synthesis assay, 10 min | Potency, µM (highest dose often 107 µM), most hits filed as inhibitors | 400,000 tested, 0.53% active
#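 Here, compound and 10 nM enzyme are combined for 15 min at room temperature; adding 50 nM substrate (final) starts DNA synthesis, tracked by fluorescence at 0 and 10 min against buffer-only wells.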
# TbPGK inh: qHTS for inhibitors of Phosphogylcerate Kinase: Hit Validation Screen | shares compounds with Pol kappa inh-1 | 500 tested, 79% active | TbPGK coupled GAPDH assay, Kinase-Glo luminescence | Potency, µM (doses to about 57.5 µM), usual class: inhibitors; note: nearly all actives have a fitted effect of over 65% in size
# POLI cherry-pick: qHTS for Inhibitors of Polymerase Iota: Confirmatory Assay for Cherry-picked Compounds. 1,500 tested, 77% active. Potency, µM, most hits filed as inhibitors. shares compounds with Pol kappa inh-1. AID 720496, 2013. Pol iota primer extension, TAMRA/BHQ fluorescence
# Pol kappa inh-2: qHTS for Inhibitors of Polymerase Kappa: Confirmatory Assay for Cherry-picked Compounds | AID 720501, 2013 | 920 tested, 76% active | shares compounds with Pol eta inh-1 | purified Pol-kappa, fluorescent strand-displacement substrate | Potency, µM, actives largely listed as inhibitors
# Pol eta inh-2: qHTS for Inhibitors of Polymerase Eta: Confirmatory Assay for Cherry-picked Compounds | Potency, µM, most hits filed as inhibitors | AID 720502, 2013 | shares compounds with Pol eta inh-1 | Pol eta primer extension, TAMRA/BHQ fluorescence, 10 min | 2,600 tested, 64% active
# Hits are given with their value; 0 = inactive; ? = inconclusive; - = not tested or not shown; ! = not active in a repeat; [ ] = dose if it differs, or a comment. The list is not random: actives were taken first. Their share in the collection is about 2.8%. Unless noted, calls come from the whole dose curve; as a rule, active = well fitted curve in the direction sought with a large enough effect; inconclusive = small, poorly fitted or top-dose-only effect, or another doubt; inactive = no such curve, though single readings can be large; an effect the other way counts as inactive or inconclusive.
SMILES,PI5P4K alpha inh,Pol beta inh,POLI inh,WRN inhibitor,Pol eta inh-1,Pol kappa inh-1,POLI cherry-pick,Pol kappa inh-2,Pol eta inh-2,others
COc1ccc(C(=O)Nc2ccccc2C(=O)N2CCOCC2)cc1,0,0,0,0,0,0,-,-,-,
CCc1c(C)nc(N2CCN(c3ccc(F)cc3)CC2)[nH]c1=O,0,0,0,0,0,0,-,-,-,
O=C(CCS(=O)(=O)c1ccc(Br)cc1)NCCc1ccccc1,0,?,50µM,?,20µM,?,?,17,48,
O=C1C=CC(n2cc(F)c(=O)[nH]c2=O)O1 (stereo not drawn),0,-,-,0,20µM,-,-,-,?,TbPGK inh=18µM
O=C1CS/C(=N\N=C\c2ccco2)N1c1ccccc1,?,?,?,0[11.6 µM],?,?,-,?,?,
COc1ccc(-c2ccc(CN3C(C)C(=O)N(Cc4cn(CCC5OCCO5)nn4)CCS3(=O)=O)cc2)cc1 (stereo not drawn),?,-,-,0[11.6 µM],28µM,-,-,?,?,
COc1ccc(C(=O)Nc2ccc(S(=O)(=O)Nc3nccc(C)n3)cc2)cc1,0,0,0,0,0,0,-,-,-,
CSc1nsc(/C=C/Nc2ccc(C(=O)O)cc2)c1C#N,0,32µM,0,0,28µM,0,75,-,43,
O=C(N/N=C/c1ccc(OC(=O)c2cccc(F)c2)cc1)c1cccnc1,0,?,0,0,0,0,-,-,-,
O=C(COC(=O)c1ccc(Cl)nc1)Nc1nnc(-c2ccccc2)o1,0,-,0,0,?,0,-,-,-,
O=c1cc(-c2ccc(O)c(O)c2)oc2c1ccc1ccccc12,0,-,10µM,?,3.2µM,35µM,27,21,4.8,
CCn1c(CC(=O)Nc2ccccc2OC)nnc1SCC(=O)Nc1ccccc1F,0,0,0,0,0,0,-,-,-,
COc1cc(C)c2c(c1C=O)Oc1c(c(C)c(O)c3c1C(O)OC3=O)OC2=O (stereo not drawn),-64,7.9µM,45µM,50µM,16µM,22µM,42,-,21,TbPGK inh=4.6µM
Cc1ccc(NC(=O)CN2C(=O)N/C(=C/c3cc(C)n(-c4ccc(C(=O)O)cc4)c3C)C2=O)cc1,-53,50µM,35µM,0[11.6 µM],22µM,?,42,24,27,
COc1ccc2[nH]cc(CCNc3nc(-c4c(C)noc4C)nc4ccccc34)c2c1,-,-,-,-,-,0,-,-,-,
Cc1cccc(NC(=S)NC(=O)/C=C/c2ccco2)c1,-64,32µM,20µM,?,50µM,79µM,-,-,?,
C=Cc1c(C)c2cc3[nH]c(cc4nc(cc5nc(cc1[nH]2)C(C)=C5CCC(=O)O)C(CCC(=O)O)=C4C)c(C)c3C=C,-51,1.4µM,10µM,35µM,4.5µM,9.5µM,3,-,2.7,TbPGK inh=0.23µM
COc1cc(/C=C/c2ccc3cccc([N+](=O)[O-])c3n2)ccc1OCC(=O)O,0,?,?,0[11.6 µM],20µM,?,-,?,76,
Cc1cccc(C)c1NC(=O)CN1C(=O)S/C(=C\c2cccn2-c2cccc(C(=O)O)c2)C1=O,-69,0,?,?,22µM,0,38,-,76,
O=C(CCc1nnc2n(Cc3ccccc3Cl)c(=O)c3ccccc3n12)Nc1ccc(F)cc1,-,0,0,-,0,0,-,-,-,
O=C(CCCCCn1c(SCc2ccncc2)nc2ccccc2c1=O)NCc1ccco1,-,39.8µM,14.1µM,?,79.4µM,?,47.4,-,75.7,
COc1ccc(NC(=O)C2CCN(S(=O)(=O)c3c(C)noc3/C=C/c3ccco3)CC2)cc1,-,25µM,?,-,32µM,?,24,12,27,TbPGK inh=10µM
Cc1cc(=O)[nH]c(N/N=C/c2c(O)n(-c3ccccc3)c(=O)c3ccccc23)n1,?,45µM,0,?,22µM,0,75,-,60,
COc1cc(C)cc(C(=O)O)c1C1=C(O)c2cccc(O)c2C(=O)C1=O,-78,28µM,35µM,?,16µM,50µM,34,-,24,
O=C1C=C(c2ccccc2)C[C@H](c2cccs2)[C@H]1n1nnc([N+](=O)[O-])n1,?,0,0,0,?,0,-,-,-,
SMILES,PI5P4K alpha inh,Pol beta inh,POLI inh,WRN inhibitor,Pol eta inh-1,Pol kappa inh-1,POLI cherry-pick,Pol kappa inh-2,Pol eta inh-2,others
Cn1nc([N+](=O)[O-])nc1Oc1ccc(C(C)(C)C)cc1,0,0,?,0,0,0,-,-,-,
O=C1COc2ccc(C(=O)COC(=O)/C=C/c3ccc(Br)o3)cc2N1,-80,-,20µM,35µM,1.6µM,18µM,21,-,67,
CN(C)CCNc1ccc2ncn3c4ccc(O)cc4c(=O)c1c23,0,-,79µM,?,?,22µM,12,9.5,-,
CCOC(=O)Oc1ccc(/C=C2\N=C(C)OC2=O)cc1,0,0,0,0,0,0,-,-,-,
CC(C)[C@H](NC(=O)C1CC(=O)N(c2ccc3c(c2)OCO3)C1)C(=O)NC1CCCC1 (stereo partly drawn),0,?,0,0[11.6 µM],32µM,0,?,-,76,
Cc1nc(N)c2c(Cc3cccc4ccccc34)nn(C(C)(C)C)c2n1,-,-,0,-,0,0,-,-,-,
O=C(O)C1CCCCC1C(=O)Nc1cccc(Br)c1 (stereo not drawn),?,-,45µM,50µM,13µM,?,75,19,38,
CCn1c(CSc2nc3ccccc3[nH]2)nc2cc(C(=O)O)ccc21,-,0,?,0,0,0,-,-,-,
CS(=O)(=O)N1CCN(c2ccc([N+](=O)[O-])c(NCc3ccc(Cl)cc3)c2)CC1,0,?,8.9µM,?,?,?,38,-,85,
Cc1ccc(C(=O)OCC(=O)c2c[nH]c3ccccc23)cc1NC(=O)c1ccco1,0,0,0,0,0,0,-,-,-,
O=C(O)c1ccccc1NS(=O)(=O)c1ccc(NNC(=S)Nc2ccc(OC(F)F)cc2)c([N+](=O)[O-])c1,-82,89µM,?,?,25µM,?,75,-,76,
O=Cc1ccc2[nH]ccc2c1,-,-,0,-,-,0,-,-,-,

# Screening results deposited in PubChem BioAssay by National Center for Advancing Translational Sciences (NCATS).
